Laboratory results from PubChem BioAssay (NCATS).
Several values for one entry are separate records, joined by “and”; a condition that tells them apart may be missing. Identical values can stand only once. Records with an inconclusive call do not appear. Activity calls are given as the source filed them. Unless noted, calls come from the whole dose curve.

Assays:
[1] = Validation screen for inhibitors of Lassa infection (AID 463096); note: % is set by controls: 0 for no effect and ±100 for the full control effect
[2] = qHTS for Inhibitors of the Functional Ribonucleoprotein Complex (vRNP) of Lassa (LASV) Arenavirus: LASV Primary Screen - GLuc reporter signal (AID 1347082; calls by dose curve; tested in HEK293 reporter line; note: % is set by controls: 0 for no effect and ±100 for the full control effect; nearly all actives have a fitted effect of over 60% in size)
[3] = qHTS for Inhibitors of the Functional Ribonucleoprotein Complex (vRNP) of Lassa (LASV) Arenavirus: Viability assay - alamar blue signal for LASV Primary Screen (AID 1347083; calls by dose curve; tested in HEK293 reporter line; note: % is set by controls: 0 for no effect and ±100 for the full control effect; nearly all actives have a fitted effect of over 80% in size)
[4] = qHTS for Inhibitors of the Functional Ribonucleoprotein Complex (vRNP) of Lymphocytic Choriomeningitis Arenaviruses (LCMV): Viability assay - alamar blue signal for LCMV Primary Screen (AID 1347085; calls by dose curve; tested in HEK293 reporter line; note: % is set by controls: 0 for no effect and ±100 for the full control effect; nearly all actives have a fitted effect of over 80% in size)
[5] = biological target: Nucleoprotein (Lymphocytic choriomeningitis virus (strain Armstrong)) (UniProt P09992); experiment: qHTS for Inhibitors of the Functional Ribonucleoprotein Complex (vRNP) of Lymphocytic Choriomeningitis Arenaviruses (LCMV): LCMV Primary Screen - GLuc reporter signal (AID 1347086); note: % is set by controls: 0 for no effect and ±100 for the full control effect; nearly all actives have a fitted effect of over 70% in size
[6] = Primary qHTS for inhibitors of SARS-S pseudo-typed particle cell entry (AID 1479145); note: nearly all actives have a fitted effect of over 45% in size; for activity change, negative = inhibition: % is set by controls: 0 for no effect and ±100 for the full control effect
[7] = Primary qHTS for Huh7 cytotoxicity: counterscreen for inhibitors of MERS-S pseudotyped particle cell entry (AID 1479147); conditions: outcome: dose series up to 57.1 µM unless noted
[8] = Primary qHTS for inhibitors of MERS-S pseudo-typed particle cell entry (AID 1479149); note: nearly all actives have a fitted effect of over 60% in size; note: potency is the fitted concentration of half-maximal effect
[9] = Primary qHTS for Vero E6 cytotoxicity: counterscreen for inhibitors of SARS-S pseudo-typed particle cell entry (AID 1479150); conditions: outcome: dose series up to 57.1 µM unless noted; for activity change, negative = cytotoxicity: % is set by controls: 0 for no effect and ±100 for the full control effect
[10] = Cytotoxicity counterscreen for inhibitors of SARS-CoV-2 cell entry (AID 1645845); note: nearly all actives have a fitted effect of over 50% in size; for activity change, negative = cytotoxicity: % is set by controls: 0 for no effect and ±100 for the full control effect
Summary of the method: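 48 h compound treatment (after 1 h preincubation), HEK293-ACE2 cells, 37 C/5% CO2; ATP luminescence endpoint; normalized to cell wells and media blanks.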

[11] = Primary qHTS to identify inhibitors of SARS-CoV-2 cell entry (AID 1645846); note: nearly all actives have a fitted effect of over 45% in size
Summary of the method: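 HEK293 cells stably expressing human ACE2, pre-treated 1 h with compound, then infected with MLV particles pseudotyped with Wuhan-Hu-1 spike (C-terminal 19-aa truncation). Luciferase luminescence after 48 h at 37 °C, normalised to spike PP and bald PP.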

[12] = biological target: Alpha-galactosidase (Coffea arabica) (UniProt Q42656); experiment: Counterscreen for Glucocerebrosidase Inhibitors: qHTS Assay for Coffee Bean alpha-Galactosidase at pH 4.5 (AID 957; active = well fitted curve in the direction sought with a large enough effect; an effect the other way counts as inactive or inconclusive;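 note: plate controls were enzyme alone for no effect and no enzyme for full effect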)
Summary of the method: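 AC50 values derive from Hill-equation modeling of concentration-response data, normalized to no-enzyme and full-activity controls. The pH 4.5 citrate assay used 2 nM coffee bean enzyme and 80 uM fluorogenic substrate for 20 min.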

[13] = biological target: Alpha-galactosidase (Coffea arabica) (UniProt Q42656); experiment: Counterscreen for Glucocerebrosidase Inhibitors: qHTS Assay for Coffee Bean alpha-Galactosidase at pH 5.9 (AID 998; active = well fitted curve in the direction sought with a large enough effect; an effect the other way counts as inactive or inconclusive;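 note: plate controls were uninhibited enzyme for no effect and no-enzyme basal signal for full effect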)
Summary of the method: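 Compounds were titrated from 0.7 nM to 77 uM against green coffee bean alpha-galactosidase (2 nM) using 80 uM fluorogenic 4-methylumbelliferyl substrate. After 20 min at room temperature, reactions were stopped at pH 10 and read by fluorescence.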

[14] = Inducers of the Endoplasmic Reticulum Stress Response (ERSR) in human glioma: Validation (AID 504836; active = well fitted curve in the direction sought with a large enough effect; an effect the other way counts as inactive or inconclusive; note: 0% is about no effect)
Summary of the method: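 ERSR induction read as luciferase luminescence (Bright-Glo, 10 min at room temperature) in stably transfected human U87-MG glioma cells exposed to compounds for 16 h, using GRP78 as sensor.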

[15] = qHTS for inhibitors of Rabies Virus screened against the NCATS CANVASS Library (AID 1347402); note: 0% is about no effect
[16] = activity change, negative = inhibition: at 57.1 µM (top of the series) unless noted

Sequence of Nucleoprotein (Lymphocytic choriomeningitis virus (strain Armstrong)) (P09992 whole entry, looked up): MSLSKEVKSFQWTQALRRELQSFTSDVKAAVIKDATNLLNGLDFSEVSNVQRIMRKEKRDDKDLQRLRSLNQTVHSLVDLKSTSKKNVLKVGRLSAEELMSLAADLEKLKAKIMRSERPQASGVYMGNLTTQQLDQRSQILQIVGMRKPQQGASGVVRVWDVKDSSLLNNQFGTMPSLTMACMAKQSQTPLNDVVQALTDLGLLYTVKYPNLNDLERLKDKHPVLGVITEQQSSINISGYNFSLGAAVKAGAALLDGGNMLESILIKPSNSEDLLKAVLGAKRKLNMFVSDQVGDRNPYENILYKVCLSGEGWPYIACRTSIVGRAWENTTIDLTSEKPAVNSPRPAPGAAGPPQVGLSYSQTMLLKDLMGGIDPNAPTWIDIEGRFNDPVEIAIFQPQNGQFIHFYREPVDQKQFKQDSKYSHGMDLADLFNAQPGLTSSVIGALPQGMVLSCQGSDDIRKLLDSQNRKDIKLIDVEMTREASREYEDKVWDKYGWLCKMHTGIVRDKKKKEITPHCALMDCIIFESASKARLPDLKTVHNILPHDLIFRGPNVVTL
Sequence of Alpha-galactosidase (Coffea arabica) (Q42656 whole entry, looked up): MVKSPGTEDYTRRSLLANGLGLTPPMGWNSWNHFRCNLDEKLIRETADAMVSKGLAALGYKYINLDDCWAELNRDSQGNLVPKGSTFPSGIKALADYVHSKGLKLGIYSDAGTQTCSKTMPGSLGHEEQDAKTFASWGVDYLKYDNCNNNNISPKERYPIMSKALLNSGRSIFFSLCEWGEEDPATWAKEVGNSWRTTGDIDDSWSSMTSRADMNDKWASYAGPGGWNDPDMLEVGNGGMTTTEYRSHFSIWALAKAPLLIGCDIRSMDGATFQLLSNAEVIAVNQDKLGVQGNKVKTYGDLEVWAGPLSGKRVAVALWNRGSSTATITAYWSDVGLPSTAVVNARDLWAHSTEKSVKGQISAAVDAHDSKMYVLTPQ

CC(=O)O[C@H]1CC2(C)[C@@H](C[C@@H](O)[C@H]3[C@@]4(C)CC[C@@H](O)[C@@H](C)[C@@H]4CC[C@@]32C)C1=C(CCC=C(C)C)C(=O)O (some centres undefined)
-17.3%: activity change, negative = inhibition [11, 16]
inactive: Potency [1] | Potency [2] | Potency [3] | Potency [4] | Potency [5] | Potency [6] | outcome [7] | Potency [8] | outcome [9] | Potency [10]

CCCCCCCC(=O)O
1.02%: activity change, negative = inhibition [11, 16]
inactive: Potency [2] | Potency [3] | Potency [4] | Potency [5] | Potency [6] | outcome [7] | Potency [8] | outcome [9] | Potency [10]

CC(C)[N+]1(C)[C@@H]2CC[C@H]1CC(OC(=O)C(CO)c1ccccc1)C2 (some centres undefined)
2.78%: activity change, negative = inhibition [11, 16]
inactive: Potency [2] | Potency [3] | Potency [4] | Potency [5] | Potency [6] | outcome [7] | Potency [8] | outcome [9] | Potency [10]

CCCCCCCCCCCC(=O)OCC(O)CO (centres undefined)
inactive: Potency [2] | Potency [3] | Potency [4] | Potency [5] | Potency [6] | outcome [7] | Potency [8] | outcome [9] | Potency [10] | Potency [11, 16]

CC(/C=C/C=C(\C)C(=O)O[C@@H]1O[C@H](CO[C@@H]2O[C@H](CO)[C@@H](O)[C@H](O)[C@H]2O)[C@@H](O)[C@H](O)[C@H]1O)=C\C=C\C=C(C)\C=C\C=C(/C)C(=O)O[C@@H]1O[C@H](CO[C@@H]2O[C@H](CO)[C@@H](O)[C@H](O)[C@H]2O)[C@@H](O)[C@H](O)[C@H]1O
-12.5%: activity change, negative = inhibition [11, 16]
inactive: Potency [2] | Potency [3] | Potency [4] | Potency [5] | Potency [6] | outcome [7] | Potency [8] | outcome [9] | Potency [10]

c1cc(CN2CCCNCCNCCCNCC2)ccc1CN1CCCNCCNCCCNCC1
-25.3%: activity change, negative = inhibition ([11]; SARS-CoV-2 pseudovirus cell entry assay, luminescence, at 5.25 µM (top of the series))
-51.7%: activity change, negative = inhibition ([11]; SARS-CoV-2 pseudovirus cell entry assay, luminescence, at 57.1 µM (top of the series))
inactive: Potency [2] | Potency [3] | Potency [4] | Potency [5] | activity change, negative = inhibition [6] -15.1% [at 5.34 µM] | outcome [7] inactive [at 5.34 µM] | outcome [8] inactive [at 5.34 µM] | outcome [9] inactive [at 5.34 µM] | Potency [10]

N[C@@H](CC(=O)O)C(=O)O
inactive: outcome [12] | outcome [13] | Potency [1] | outcome [14] | Potency [2] | Potency [3] | Potency [4] | Potency [5] | activity change, negative = inhibition [6] -20.9% [at 5.34 µM] | outcome [7] inactive [at 5.34 µM] | outcome [8] inactive [at 5.34 µM] | activity change, negative = cytotoxicity [9] 2.41% [at 5.34 µM] | outcome [10] inactive [at 5.25 µM] | outcome [11, 16] inactive [at 5.25 µM]

COc1cc2c(cc1Cc1cccc(Cl)c1F)c(=O)c(C(=O)O)cn2[C@H](CO)C(C)C
-96.1% and -86.8%: activity change, negative = inhibition [11, 16]
inactive: Potency [2] | Potency [3] | Potency [4] | Potency [5] | Potency [6] | outcome [7] | outcome [9] | Potency [10]
active: Potency [8] 12.6 µM

Cc1cc(O)c2c(c1)O[C@@]1(C)CC[C@H]3C(C)(C)CCCC34CO[C@@H]2[C@H]41 (some centres undefined)
-25.2%: activity change, negative = inhibition [11, 16]
inactive: Potency [2] | Potency [3] | Potency [4] | Potency [5] | Potency [6] | outcome [7] | Potency [8] | outcome [9]

O=C(O)Cc1c[nH]c2ccc(O)cc12
inactive: outcome [12] | outcome [13] | Potency [1] | outcome [14] | Potency [2] | Potency [3] | Potency [4] | Potency [5] | outcome [15]

N[C@@H](Cc1ccc(O)c(O)c1)C(=O)O
inactive: outcome [12] | outcome [13] | outcome [14] | Potency [2] | Potency [3] | Potency [4] | Potency [5] | outcome [6] inactive [at 0.573 µM] | outcome [7] inactive [at 0.573 µM] | activity change, negative = inhibition [8] 3.84% [at 0.573 µM] | outcome [9] inactive [at 0.573 µM] | Potency [10] | outcome [11, 16] inactive [at 0.702 µM]
-25.4%: activity change, negative = inhibition [11, 16]

Nc1cc(Cl)c(NC2=NCCN2)c(Cl)c1
inactive: outcome [12] | outcome [13] | Potency [1] | outcome [14] | Potency [2] | Potency [3] | Potency [4] | Potency [5] | Potency [6] | outcome [7] | Potency [8] | outcome [9] | Potency [10]
-17%: activity change, negative = inhibition [11, 16]

N[C@H](CO)C(=O)O
inactive: Potency [1] | outcome [14] | Potency [2] | Potency [3] | Potency [4] | Potency [5] | Potency [6] | outcome [7] | Potency [8] | outcome [9] | Potency [11, 16]

CCN(C(=O)c1c(O)c2c(Cl)cccc2n(C)c1=O)c1ccccc1
inactive: Potency [2] | Potency [3] | Potency [4] | Potency [5] | Potency [6] | outcome [7] | Potency [8] | outcome [9] | Potency [10]
-55.1% and -33%: activity change, negative = inhibition [11, 16]

O=C1CCC(C(=O)O)N1 (centres undefined)
inactive: Potency [2] | Potency [3] | Potency [4] | Potency [5] | Potency [6] | outcome [7] | Potency [8] | outcome [9] | Potency [10]

NC(=O)c1cc[n+](CC2=C(C(=O)O)N3C(=O)[C@@H](NC(=O)[C@@H](c4ccccc4)S(=O)(=O)[O-])[C@H]3SC2)cc1
2.35%: activity change, negative = inhibition [11, 16]
inactive: Potency [1] | outcome [14] | Potency [2] | Potency [3] | Potency [4] | Potency [5] | Potency [6] | outcome [7] | Potency [8] | outcome [9] | Potency [10]
